Bioassay records deposited in PubChem BioAssay by The Scripps Research Institute Molecular Screening Center.
Shown are actives, neighbours in structure and some others; about 3.5% of the full set was active somewhere.
FBW7 activator: FBW7 E3 ligase activators, primary screen, biochemical, AlphaScreen, human | 650,000 compounds, 0.13% hits | AlphaScreen FBW7–phospho-cyclin E peptide binding, activator screen | AID 1259310, 2017 | normalized activity (activation), % at 26.1 µM; in the data active = normalized activity above about 1.9%;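 note: purified mutant Fbw7 with reduced substrate affinity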
MITF primary: MITF inhibitors, primary screen, biochemical, AlphaScreen, human; Microphthalmia-associated transcription factor (Homo sapiens), O75030; 650,000 compounds, 0.91% hits; AlphaScreen MITF homodimerization, bead proximity signal; inhibition, % at 2.6 µM; AID 1259374, 2018; in the data active = inhibition above about 50%;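 note: 0% = vehicle wells with protein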
GPR151 ag: activators of human GPR151, primary screen, cell-based, PathHunter beta-arrestin, luminescence | G-protein coupled receptor 151 (Homo sapiens), Q8TDV0 | PathHunter beta-arrestin GPR151 cells | activation, % at 11.2 µM | 650,000 compounds, 1% hits; in the data active = activation above about 4.9%;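 note: 0% = median of compound wells and 100% = cells with positive control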
TEAD-YAP block: TEAD-YAP interaction inhibition, primary screen, TEAD-YAP interaction inhibitor project, luminescence, HEK-TIYL cells | TEAD-Gal4/YAP UAS-luciferase luminescence | 640,000 compounds, 1.4% hits | inhibition, % at 9.12 µM; in the data active = inhibition above about 32%;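 note: 0% = median of test compound wells and 100% = reference inhibitor wells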
GPR151 conf act: GPR151 activators, triplicate retest, confirmation, cell-based, PathHunter beta-arrestin, luminescence; 6,700 tested, under 10 active; activation, % at 11.2 µM; GPR151 PathHunter beta-arrestin cells, 90 min; % of EA-reagent control over plate median; AID 1508609, 2020; shares compounds with GPR151 ag;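 active = mean percent activation across replicates above the confirmation screen cutoff of 4.91%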
GPR119 ag: GPR119 activators in beta-arrestin cells, counter-screen for GPR151 activator project, cell-based, PathHunter beta-arrestin, luminescence, triplicate | 6,700 compounds, 0.3% hits | 90 min; 0 = compound-well median, 100 = enzyme-acceptor control | shares compounds with GPR151 ag | activation, % at 11.2 µM;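 active = mean percent activation in the counterscreen above 29.09%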;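 note: counterscreen on off-target GPR119 to flag nonselective hits from the GPR151 activator screen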
Target sequence (Q8TDV5 whole entry, looked up): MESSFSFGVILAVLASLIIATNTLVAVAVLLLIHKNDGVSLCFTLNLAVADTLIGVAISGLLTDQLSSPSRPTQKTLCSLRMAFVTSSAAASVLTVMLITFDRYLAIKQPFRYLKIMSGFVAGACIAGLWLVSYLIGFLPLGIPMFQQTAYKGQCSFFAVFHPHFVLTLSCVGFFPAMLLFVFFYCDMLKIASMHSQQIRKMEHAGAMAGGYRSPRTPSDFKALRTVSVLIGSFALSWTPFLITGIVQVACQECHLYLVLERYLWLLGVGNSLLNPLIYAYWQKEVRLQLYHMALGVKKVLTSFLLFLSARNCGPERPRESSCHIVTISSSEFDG
* marks the source's active call; other numbers are inactive results; . = no result given.

SMILES	FBW7 activator	MITF primary	GPR151 ag	TEAD-YAP block	GPR151 conf act	GPR119 ag
CC(=O)OC1(C(F)(F)F)Oc2cc(C)ccc2NC1=O (stereo not drawn)	0.4	9.2	-1.5	11.8	.	.
Cc1cccc(C(=O)Nc2ccc(F)cc2F)c1[N+](=O)[O-]	-0.1	0.6	10.9*	-8.3	0.5	7.0
COc1ccc(OC)c(CN2CCSCC2)c1	-0.1	28.1	3.4	-7.8	.	.
COC(=O)Cn1cnc2c1c(=O)[nH]c(=O)n2C	-0.1	6.5	-1.1	3.4	.	.
c1ccc(Cc2c[nH]c3ccccc23)cc1	-0.2	6.2	5.3*	15.7	-0.6	5.1
COc1ccc(Br)cc1S(=O)(=O)N1CCN(c2ccc(N3CCCC3)nn2)CC1	-0.1	2.6	7.7*	6.5	0.6	3.4
CCOc1ccc(NC(=O)COc2ccccc2Br)cc1	0.0	-1.7	5.0*	-7.1	0.2	9.1
CCOC(=O)c1ccc(N2CCOCC2)c([N+](=O)[O-])c1	0.2	-3.2	0.4	-34.9	.	.
O=C(CC1C(=O)NCCN1CC(c1ccccc1)c1ccccc1)NC1CCC(O)CC1 (stereo not drawn)	0.0	12.3	5.3*	1.6	-1.1	-6.9
CC1=C(C(=O)OC2CCCCC2)C(c2cc3c(cc2Cl)OCO3)C2=C(CCCC2=O)N1 (stereo not drawn)	0.1	0.0	-1.1	14.2	.	.
Cc1ccc(-c2cc(C(=O)N3CCOCC3)c3ccccc3n2)cc1	0.0	-5.6	-1.1	-10.0	.	.
CCN(CC)S(=O)(=O)c1ccc(C(=O)Nc2nnc(-c3ccc(OC)cc3)o2)cc1	-0.1	19.8	5.3*	3.7	0.5	-2.5
O=C(c1ccc2c(=O)n(CCc3ccccc3)c(=S)[nH]c2c1)N1CCN(c2ccccc2)CC1	0.2	-3.7	6.3*	-2.2	0.0	13.2
Cn1c(=O)c2c(ncn2CC(=O)N/N=C/c2ccc(C(F)(F)F)cc2)n(C)c1=O	0.0	12.2	5.6*	1.9	-0.4	4.1
O=C(NC(Cc1ccc(F)cc1)C(=O)O)/C(=C/c1ccccc1)NC(=O)c1ccccc1 (stereo not drawn)	-0.3	-1.3	-0.5	-0.1	.	.
CCOC(=O)c1cnc2cc(C(F)(F)F)ccc2c1Nc1cc(OC)ccc1OC	0.0	-0.1	4.9*	5.9	-0.7	9.3
Nc1ccc(-c2ccc(N)cc2C(F)(F)F)c(C(F)(F)F)c1	-0.3	-0.5	5.6*	3.1	-0.5	-10.2
CC(=O)Nc1ccc(Nc2nc(Nc3ccncn3)nc3c2ncn3C(C)C)cc1	0.5	4.0	-0.5	-9.2	.	.
Nc1c(Cl)cc(-n2c(-c3ccccc3)n[nH]c2=S)cc1Cl	-0.1	-1.3	5.5*	4.6	-0.2	-3.1
C=CCn1c(SCC(=O)Nc2ccccc2F)nc2sc3c(c2c1=O)CCC(C)C3 (stereo not drawn)	0.4	1.5	8.7*	6.6	-0.1	-8.6
CCOC(=O)c1ccc(NC(=S)Nc2ccsc2C(=O)OC)cc1	-0.3	-1.6	5.7*	-10.7	0.2	-13.8
O=C(Nc1nnc(SCc2cccc(F)c2)s1)C1CC1	-0.1	11.0	12.1*	-4.0	0.8	4.3
Cc1c(C)c2ccc(O)c(O)c2oc1=O	-0.2	0.6	0.6	4.4	.	.
COC(=O)C1=CN(C2CC2)C=C(C(=O)OC)C1c1ccc(Cl)cc1	0.0	5.1	1.1	9.8	.	.
CC1Oc2ccccc2N(Cc2ccc(C(F)(F)F)nc2)C1=O (stereo not drawn)	0.1	-9.4	0.0	0.8	.	.
O=C(C1CCCCC1)N1CCOc2ccc(CN3CCN(Cc4ccccn4)CC3)cc2C1	0.2	25.3	5.0*	2.2	0.4	11.0
COc1ccc(Cl)cc1N1C(=O)C2CCCN2C1c1ccccc1 (stereo not drawn)	0.8	5.7	0.6	2.5	.	.
CCCCCn1c(SCc2ccccn2)nc2cc(C(=O)NC3CCCCC3)ccc2c1=O	0.1	1.9	-0.3	-3.2	.	.
